Measured values from PubChem BioAssay AID2314 (National Center for Advancing Translational Sciences (NCATS), 2010).
Where “and” joins values, the source holds several entries; their conditions need not be identical. Equal values may be shown once. The whole screen tested about 300,000 compounds, of which about 37,000 (12%) were called active. Cut-off read from the data, not from the text of the source: active = max response mostly above about 13% (no sharp cut-off); inactive = mostly below about 14%. Only a selection was taken, and actives are over-represented in it overall.

Test: Cycloheximide Counterscreen for Small Molecule Inhibitors of Shiga Toxin; note: read at 38.3 µM for the half of the compounds with a filed dose; 0% is about no effect
Conditions: cell reporter, cycloheximide protein synthesis inhibition counterscreen; hits give high values

| SMILES | max response |
| --- | --- |
| CCC(=O)Oc1cccc(C(=O)Nc2ccc(-c3nnc(-c4ccco4)o3)cc2)c1 | 35.2% (active) |
| CCOc1ccc(S(=O)(=O)N2CCCC(C(=O)N3CCC(C(N)=O)CC3)C2)cc1Cl (stereo not drawn) | 23.5% (active) |
| Cc1cc2ccccn2c1C(=O)c1cccc(S(=O)(=O)N2CCOCC2)c1 | -0.598% (inactive) |
| COc1ccc(C2CC(c3ccccc3)=NN2C(=O)c2ccc(Cl)c([N+](=O)[O-])c2)cc1 (stereo not drawn) | 12.9% (inactive) |
| COc1ccc(/C=C/C(=O)Nc2ccc3c(c2)OCCO3)cc1OC | 34.3% (active) |
| CCCCn1nc(C(=O)OCC(=O)Nc2sccc2C(N)=O)c2ccccc2c1=O | 11.3% (inactive) |
| CN(CC1CCCO1)S(=O)(=O)c1ccc(C(=O)Nc2ccc([N+](=O)[O-])cc2)cc1 (stereo not drawn) | -2.48% (inactive) |
| CC(C)C(=O)Nc1cccc(C(=O)Nc2ccc3c(c2)OCO3)c1 | 58.7% (active) |
| O=C(OCc1nc2ccccc2[nH]1)C1CCCCC1 | 16.3% (active) |
| Cc1ccc(-c2c(C)n([O-])c3c([n+]2=O)CCC3)cc1 | 2.58% (inactive) |
| CCN(CC)S(=O)(=O)c1ccc(N2CCN(C)CC2)c(NC(=O)Nc2ccccc2F)c1 | -3.4% (inactive) |
| CC(C)c1nnc(NC(=O)COC(=O)/C=C/c2ccc([N+](=O)[O-])cc2)s1 | -2.23% (inactive) |
| COc1ccc(C(=O)Nc2ccc3nc(N4CCCCC4)cc(C)c3c2)cc1OC | -1.84% (inactive) |
| COc1ccc(-c2nc3ccccc3c(=O)n2CCc2ccc(O)cc2)cc1 | 17.7% (inactive) |
| CCOc1ccccc1NS(=O)(=O)c1c[nH]c(C(=O)OC)c1 | -0.295% (inactive) |
| O=C(O)CCN=C1CCc2ccccc2N1 | -2.89% (inactive) |
| Cc1ccc(NC(=O)CC2S/C(=N/N=C3\CCCc4ccccc43)NC2=O)cc1 (stereo not drawn) | -4.9% (inactive) |
| COc1ccc(CCOC(=O)CNC(=O)c2ccc(Cl)cc2Cl)cc1 | 7.31% (inactive) |
| O=C(Nc1cccc(F)c1)c1coc(=O)c(Br)c1 | 22.1% (active) |
| COCCCn1c(SCC(=O)NC2CCCC2)nnc1-c1ccccc1 | -2.3% (inactive) |
| COc1ccc(-n2ncc3c(N4CCc5ccccc54)ncnc32)cc1 | 49.8% (active) |
| CCCCn1c(=O)c(C(C)=O)c(O)c2ccccc21 | 1.86% (inactive) |
| O=C(Nc1ccccc1N1CCN(c2ccccc2)CC1)c1cccc(F)c1 | -4.37% (inactive) |
| CC(C)(O)C#Cc1ccc(CN2CCC(CO)(CCc3ccccc3)CC2)cc1 | -2.91% (inactive) |
| O=C(NC(=S)NC1CCS(=O)(=O)C1)c1cccc([N+](=O)[O-])c1 (stereo not drawn) | -1.9% (inactive) |
| COc1cccc(-c2cc(=O)c3cc(NC(=O)c4ccc(C)cc4)ccc3[nH]2)c1 | -0.33% (inactive) |

| SMILES | max response |
| --- | --- |
| COc1cc(Cl)c(C)cc1NC(=O)COC(=O)c1cc(SC)ccc1Cl | -1.86% (inactive) |
| COC(=O)c1ccc(N2CCOCC2)c(NC(=O)c2ccc3c(c2)OCCO3)c1 | 0.234% (inactive) |
| O=C(NCCc1ccccn1)c1nc(Cn2cc([N+](=O)[O-])cn2)no1 | -3.93% (inactive) |
| CCn1ccnc1CN(C)C(=O)c1ccc2nc(Cc3ccc(OC)cc3)oc2c1 | -0.601% (inactive) |
| Cc1cc(C)c(S(=O)(=O)Nc2c(C)n(C)n(-c3ccccc3)c2=O)cc1[N+](=O)[O-] | -2.16% (inactive) |
| COc1ccc2oc(=O)c(C(=O)N3CCCC3)cc2c1 | -2.74% (inactive) |
| COc1ccccc1NC(=O)/C=C/C(N)=O | 9.83% (inactive) |
| CCOc1ccc(Br)cc1S(=O)(=O)Nc1ccc(C(=O)OC(C)C(=O)N(C)c2ccccc2)cc1 (stereo not drawn) | 0.522% (inactive) |
| COC(=O)c1sccc1NC(=O)c1csc2c1CCCC2 | 11.4% (inactive) |
| CC(=O)NC(=S)NNC(=O)c1ccc(Br)cc1 | 12.5% (inactive) |
| CCOc1ccccc1NC(=S)NC(=O)CCc1ccccc1 | 1.38% (inactive) |
| O=CN1CCN(C(=O)c2ccc3c(c2)OCO3)CC1 | 16.1% (inactive) |
| CCOc1c(CNCc2ccc(C(=O)O)cc2)cccc1OC | -3.44% (inactive) |
| COC(=O)c1c(NC(=O)CN2C(=O)NC(CCc3ccccc3)C2=O)sc2c1CCCCC2 (stereo not drawn) | -2.51% (inactive) |
| CCc1cc(C(=O)c2ccc(OC)cc2)c(NC(=O)CN2CCN(C)CC2)s1 | -1.85% (inactive) |
| Cc1ccc2[nH]c(=O)c(CN(CC3COCCO3)C(=O)Nc3ccccc3C)cc2c1 (stereo not drawn) | -2.55% (inactive) |
| CCC(C)Cn1c(O)cc2nn(-c3nc4ccccc4s3)c(=O)c-2c1C (stereo not drawn) | 3.42% (inactive) |
| O=C(Nc1cccc2cccnc12)c1cccc(N2C(=O)CCC2=O)c1 | -3.63% (inactive) |
| COc1ccc(-c2csc(Nc3ccc(O)cc3)n2)cc1 | 58.3% (active) |
| CC(C)=C1SC(N2CCN(c3ccc(C)c(Cl)c3)CC2)=NC1=O | -1.62% (inactive) |
| COc1ccc2nc(NC(=O)c3ccc(Br)s3)sc2c1 | 67.5% (active) |
| Cc1ccc(S(=O)(=O)NCC(=O)N(CC(=O)NCC2CCCO2)c2cccc(F)c2)cc1 (stereo not drawn) | 1.36% (inactive) |
| COc1cc(C(=O)N2CCN(C3CCC(C)CC3)CC2)cc(OC)c1OC (stereo not drawn) | -0.901% (inactive) |
| CC(OC(=O)c1ccc2ccccc2n1)C(=O)c1ccccc1 (stereo not drawn) | 25.1% (active) |
| Cc1ccc(NS(=O)(=O)c2cc3c(cc2C)NC(=O)CO3)cc1 | -3.17% (inactive) |
| CCCNC(=O)c1cnc(-c2ccccc2)nc1-c1ccccc1 | -6.13% (inactive) |

| SMILES | max response |
| --- | --- |
| C=CCN(C(=O)c1cc(C)cc(C)c1)C1(C(=O)Nc2ccccc2)CCN(C(C)C)CC1 | 7.82% (inactive) |
| CC1CC(C)CN(C(=O)C2CC(=O)N(c3ccc(F)cc3)C2)C1 (stereo not drawn) | -5.15% (inactive) |
| COc1ccc(-c2cc(C(F)(F)F)nc(SCC(=O)Nc3ccc4c(c3)OCO4)n2)cc1OC | 0.778% (inactive) |
| O=C(Nc1cccn(Cc2c(Cl)cccc2Cl)c1=O)c1ccc(Cl)cc1 | 1.71% (inactive) |
| CCC(C)[C@@H](N)C(=O)O (stereo partly drawn) | -4.08% (inactive) |
| Cc1cc(C(=O)Nc2c(C)nn(Cc3ccccc3)c2C)on1 | -4.11% (inactive) |
| CC(C)CCn1c(=O)c2c(nc3n2CCCN3Cc2ccccc2)n(C)c1=O | -1.82% (inactive) |
| COc1ccc2ccccc2c1/C=N/NC(=O)c1cc(C)[nH]n1 | -1.72% (inactive) |
| O=C(Nc1ccccc1)O/N=C1/CCCc2occc21 | 19.6% (active) |
| O=C(Cc1cccs1)N/N=C/c1ccc(OCc2ccccc2)cc1 | -2.21% (inactive) |
| O=C(Oc1cccc(NC2=NS(=O)(=O)c3ccccc32)c1)c1ccncc1 | -1.79% (inactive) |
| CCc1nc(SCC(=O)Nc2ccccc2OC)n[nH]1 | -2% (inactive) |
| O=C(c1cc(-c2ccc(O)cc2)on1)N1CCCc2ccccc21 | 32.9% (active) |
| COc1ccccc1N=Nc1c(O)[nH]c(=S)[nH]c1=O | 18.5% (active) |
| CCN(C(=O)c1cc([N+](=O)[O-])ccc1NCc1cccnc1)c1ccccc1 | -3.46% (inactive) |
| COc1ccc2nc(NC(=O)[C@@H]3CCCN3C(=O)c3cccs3)sc2c1 | 15.2% (active) |
| Cc1ccccc1CCNC(=O)C1CCC(=O)N(Cc2ccc(Cl)cc2)C1 (stereo not drawn) | 6.9% (inactive) |
| Cc1cc(NC(=O)CCC(=O)N(CC(=O)NCC2CCCO2)c2ccccc2)no1 (stereo not drawn) | -1.66% (inactive) |
| COc1ccccc1NC(=S)N1CCN(c2ccc(F)cc2)CC1 | -1.91% (inactive) |
| CC(=O)c1ccc(NC(=O)Cn2c(=O)oc3ccccc32)cc1 | 0.709% (inactive) |
| c1n[nH]c(NCc2ccc3c(c2)OCO3)n1 | -1.69% (inactive) |
| Cn1cccc1C(=O)NC(=O)COC(=O)Cc1coc2ccc3ccccc3c12 | 4.33% (inactive) |
| Cc1noc(NS(=O)(=O)c2ccc(N/C=C/C(=O)c3ccccc3)cc2)c1C | 38.5% (active) |
| Cc1ccc(Cn2nnc3c(=O)[nH]c(C4CCN(S(=O)(=O)/C=C/c5ccccc5)CC4)nc32)cc1 | -2.92% (inactive) |
| O=C(CN1C(=O)/C(=C/c2ccccc2F)Sc2ccccc21)NCc1cccnc1 | 8.85% (inactive) |
| CCOC(=O)c1ccc(NC(=O)c2cccnc2)cc1 | 38.1% (active) |

| SMILES | max response |
| --- | --- |
| Cc1cc(C)cc(C(=O)NC(CC(N)=O)c2ccc(N3CCC(N4CCCCC4)CC3)c([N+](=O)[O-])c2)c1 (stereo not drawn) | -1.84% (inactive) |
| O=C(c1ccc(F)cc1)C1CCN(Cc2cn[nH]c2-c2ccccc2)CC1 | -1.57% (inactive) |
| NC(=O)c1oc2ccccc2c1NC(=O)CS(=O)(=O)c1ccccc1 | 14.9% (inactive) |
| Cc1cc(C)c(C#N)c(SCC(=O)Nc2ccccc2)n1 | 14% (active) |
| Cc1occc(=O)c1OCc1c(Cl)cccc1Cl | 0.434% (inactive) |
| COCCOC(=O)c1[nH]c2c(c1C)C(=O)CC(c1ccc(OC)cc1)C2 (stereo not drawn) | 7.29% (inactive) |
| COc1cc(NS(=O)(=O)c2ccc(NC(=O)c3ccc([N+](=O)[O-])cc3)cc2)ncn1 | -2.23% (inactive) |
| CN(C)C(=O)Cn1c(=O)n(S(=O)(=O)c2ccccc2)c2ccccc21 | -2.7% (inactive) |
| COc1ccc(NC(=O)c2cc3nc(-c4ccccc4)cc(C)n3n2)cc1OC | -3.85% (inactive) |
| CCOC(=O)C(NS(=O)(=O)c1ccc(C)cc1)(C(F)(F)F)P(=O)(OCC(C)C)OCC(C)C (stereo not drawn) | -2.77% (inactive) |
| COc1ccccc1-c1nnc(SCC(=O)Nc2cc(C)on2)o1 | 2.69% (inactive) |
| CCn1c(CNc2ccc(OC)cc2)nnc1SCC(=O)c1ccc(OC)cc1 | 25.8% (active) |
| N/C(=N\OC(=O)Cc1ccccc1[N+](=O)[O-])c1ccc(Br)cc1 | 11.4% (inactive) |
| Oc1ccccc1CNc1ncc(Br)cc1Br | 19.8% (active) |
| O=C(CCC1CCN(C(=O)c2cccc(Cl)c2F)CC1)Nc1ccccc1 | 3.41% (inactive) |
| COc1ccc(CCNC(=O)c2cc(-c3ccc4c(c3)OCO4)on2)cc1OC | -2.19% (inactive) |
| O=C(OCCN1C(=O)c2ccccc2C1=O)Oc1ccccc1 | -5.45% (inactive) |
| Cn1c(=O)c(C(=O)Nc2ncccn2)c(O)c2ccccc21 | 17.3% (active) |
| NS(=O)(=O)c1ccc(NC(=O)COC(=O)c2cc3ccccc3oc2=O)cc1 | 10.3% (active) |
| COCC(C)n1c(C)cc(C(=O)COc2ccc(C)nc2[N+](=O)[O-])c1C (stereo not drawn) | 8.12% (inactive) |
| COc1ccc2c3c1O[C@H]1C[C@@H](O)C=C[C@@]31CCN(C)C2 | -0.885% (inactive) and -4.86% (inactive) |
| CCOC(=O)C1C(c2ccc(Cl)cc2)NC(=S)NC1(O)C(F)(F)F (stereo not drawn) | -4.55% (inactive) |
| COc1ccc(CN(C)C(=S)Nc2ccc(Cl)cc2Cl)cc1 | -0.677% (inactive) |
| Fc1ccccc1COc1ccccc1CNCc1ccncc1 | -2.19% (inactive) |
| COc1ccc(C)cc1Nc1n[n+](-c2ccccc2)c(-c2cccc(Cl)c2Cl)s1 | -1.46% (inactive) |
